# About 83,000 compounds went through this panel and 20% of them were active in at least one assay; those are over-represented in the sample as a whole.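 Values shown are percent growth following 48 h exposure of cells in 96-well plates to a single concentration of compound; below 10 was considered active.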 Unmarked numbers belong to inactive results. Calls of active or inactive are those of the source.
# Tests used:
# Test in all cases: NCI-60 one-dose screen, 48 h (100 = growth as untreated, 0 = no growth, -100 = all killed)
# Conditions in all cases: 10 µM unless noted
# [1] = tested on: OVCAR-8 ovarian
# [2] = tested on: OVCAR-5 ovarian
# [3] = tested on: OVCAR-4 ovarian
# [4] = tested on: SK-OV-3 ovarian
# [5] = tested on: IGROV1 ovarian
# [6] = tested on: OVCAR-3 ovarian
# [7] = tested on: HS 578T breast
# [8] = tested on: NCI/ADR-RES ovarian
# [9] = tested on: T-47D breast
# [10] = tested on: BT-549 breast
# [11] = tested on: MDA-MB-435 melanoma
# [12] = tested on: SW-620 colon
# [13] = tested on: MCF7 breast
# [14] = tested on: HCT-116 colon
# [15] = tested on: HCC-2998 colon
# [16] = tested on: KM12 colon
Compound,growth [1],growth [2],growth [3],growth [4] [%],growth [5] [%],growth [6],growth [7],growth [8],growth [9],growth [10],growth [11],growth [12],growth [13],growth [14],growth [15],growth [16]
COc1ccc(-c2nc(SCCC(C)C)nc(N/N=C\c3cccc(Cl)c3)c2C#N)cc1,57.7%,84.3%,-13.4% (active),84,76.2,38.5%,20.7%,79.2%,59.7%,85.5%,88.5%,54.4%,73.3%,33.3%,92.2%,90.6%
COc1ccc(-c2nc(SCCC(C)C)nc(N/N=C\c3cccc([N+](=O)[O-])c3)c2C#N)cc1,39.7%,38.4%,-13.3% (active),63.4,38.8,-30.4% (active),9.44% (active),56.2%,27.5%,63.2%,56.3%,15.5%,35.6%,23.5%,52%,27.1%
CC(C)(C)CC(C)(C)Nc1c(-c2ccncc2)nc2cnccn12,95.6%,93.7%,84%,92.8,99.8,102%,92.2%,99.5%,86.1%,98.6%,99.2%,106%,96.5%,90.1%,116%,98.1%
O=C1/C(=C\c2c[nH]c3ccccc23)c2ccccc2N1c1c(Cl)cccc1Cl,8.34% (active),-35.9% (active),25%,22.7,23.9,-27.8% (active),-11.4% (active),-8.2% (active),1.28% (active),-22.1% (active),-21.6% (active),5.11% (active),0.197% (active),-100% (active),-91.9% (active),-82.3% (active)

# From PubChem BioAssay (NCI)
